In PubChem BioAssay AID1903 (Southern Research Specialized Biocontainment Screening …, 2009):
About 1,200 (0.39%) of roughly 310,000 compounds were called active. The rule behind the calls is not given here. A selection follows. Measured potencies and affinities stand elsewhere.

The compounds below were run against Large T antigen (Simian virus 40) (UniProt P03070) (assay: TAg ATPase/helicase activity blockers – biochemical (AID 1903)). Conditions: SV40 large T antigen ATPase/helicase inhibition assay; at 20 µM; active compounds read high.
Chain of Large T antigen (Simian virus 40) (P03070 whole entry, looked up): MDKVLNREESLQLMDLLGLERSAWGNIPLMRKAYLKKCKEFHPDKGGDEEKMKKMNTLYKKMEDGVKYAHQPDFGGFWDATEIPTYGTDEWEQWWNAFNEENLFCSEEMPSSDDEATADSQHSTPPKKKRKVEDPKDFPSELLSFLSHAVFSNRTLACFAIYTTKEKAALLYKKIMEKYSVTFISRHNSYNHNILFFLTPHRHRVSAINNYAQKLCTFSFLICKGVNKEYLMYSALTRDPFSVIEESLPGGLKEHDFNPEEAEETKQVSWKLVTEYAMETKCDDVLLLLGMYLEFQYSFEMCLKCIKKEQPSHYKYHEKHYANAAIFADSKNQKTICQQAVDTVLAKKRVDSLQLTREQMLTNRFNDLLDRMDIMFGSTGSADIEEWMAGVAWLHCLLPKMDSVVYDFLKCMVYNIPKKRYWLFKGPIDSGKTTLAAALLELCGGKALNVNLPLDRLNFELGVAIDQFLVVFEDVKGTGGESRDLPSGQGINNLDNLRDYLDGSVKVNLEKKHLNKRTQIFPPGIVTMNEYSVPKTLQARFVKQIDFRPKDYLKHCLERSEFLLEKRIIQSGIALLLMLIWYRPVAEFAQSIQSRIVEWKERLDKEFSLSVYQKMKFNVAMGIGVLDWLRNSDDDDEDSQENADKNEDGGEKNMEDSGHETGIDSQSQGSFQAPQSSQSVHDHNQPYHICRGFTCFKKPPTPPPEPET
With `CCN(CC(=O)Nc1c(F)cccc1F)C(=O)/C=C/c1ccc(Br)s1` the inhibition was 18.8% (inactive). With `Cc1ccc(-c2cn3c(n2)SCC3)cc1` the inhibition was 23.1% (inactive). `Oc1ccc(-c2cn3c(n2)SCC3)cc1` was tested, and the inhibition was 28.9% (inactive). In the case of `Cc1ccc(C)c(S(=O)(=O)N2CCCCC2CCNC(=O)C(=O)NCc2cccnc2)c1` (stereo not given), the inhibition is reported as 11.7% (inactive). In the case of `CN(C)CCn1c(COc2ccccc2)nc2ccccc21`, the inhibition is reported as 27.6% (inactive). `COc1ccc(N2CCN(C(=S)NCc3ccc(C)cc3)CC2)cc1` was tested, and the inhibition was 5.85% (inactive). For `CCCCCC(=O)NC(NC(=S)Nc1ccc(S(N)(=O)=O)cc1)C(Cl)(Cl)Cl` (stereo not given), the inhibition was 7.24% (inactive). With `O=C(Nc1cccc(-n2cnnn2)c1)c1cccs1` the inhibition was 6.94% (inactive). `O=C(Nc1cccc(N2CCCC2)c1)c1cccs1` was tested, and the inhibition was 7.12% (inactive). With `CN1CCCN(C(=O)CSc2ccccc2)CC1` the inhibition was 27.3% (inactive). `Cc1ccc(/C=C/C(=O)NCc2ccco2)o1` was tested, and the inhibition was 16.3% (inactive). In the case of `O=C1C(=Cc2cccn2-c2ccc(O)cc2)C(=O)c2ccccc21`, the inhibition is reported as 3.5% (inactive). For `O=C1NC(=S)N/C1=C/c1cccn1-c1ccc([N+](=O)[O-])cc1`, the inhibition was 5.15% (inactive). With `COc1ccc(N(CC(=O)Nc2ccc(C)cc2C)S(=O)(=O)c2c(C)n[nH]c2C)cc1` the inhibition was 17.7% (inactive). `O=C(COC(=O)c1n[nH]c2ccccc12)Nc1cccc(S(=O)(=O)N2CCOCC2)c1` was tested, and the inhibition was 7.02% (inactive). `CCOc1ccc(S(=O)(=O)Nc2ccc(O)c(Sc3ncn[nH]3)c2)cc1` was tested, and the inhibition was 6.38% (inactive). In the case of `CCOc1ccc(NS(=O)(=O)c2ccc3[nH]c(=O)oc3c2)cc1`, the inhibition is reported as 1.63% (inactive). `O=C(c1ccc(S(=O)(=O)Nc2ccc(F)cc2)cc1)N1CCN(c2ccccn2)CC1` was tested, and the inhibition was 10.4% (inactive). With `COc1cc(/C=C2/C(=O)NN(c3ccc(Cl)cc3)C2=O)cc(Br)c1O` the inhibition was 32.1% (inactive). `COc1cc(/C=C2/C(=O)NN(c3cccc(C)c3)C2=O)cc([N+](=O)[O-])c1O` was tested, and the inhibition was 12.9% (inactive). For `COc1cc(/C=C2\C(=O)N(c3ccc(S(N)(=O)=O)cc3)N=C2C)ccc1OC(=O)c1ccco1`, the inhibition was 32.1% (inactive). With `COc1cc(/C=C2/SC(=O)NC2=O)ccc1OC(=O)c1ccco1` the inhibition was 15.8% (inactive). `COC(=O)c1ccc(N2NC(=O)/C(=C/c3ccc(OC)c(OC)c3)C2=O)cc1` was tested, and the inhibition was 23.8% (inactive). In the case of `COc1cc(/C=C2\C(=O)NN(c3ccc(C)cc3)C2=O)cc([N+](=O)[O-])c1O`, the inhibition is reported as 36.6% (inactive). With `O=C(c1cccc2nc3ccccc3nc12)N1CCOCC1` the inhibition was 13.7% (inactive). For `Cc1ccccc1N1C(=O)c2cccc([N+](=O)[O-])c2C1=O`, the inhibition was 18.8% (inactive). With `Cc1cccn2c(CNCCSc3nccn3C)c(C(=O)N3CCCCC3)nc12` the inhibition was 14.5% (inactive). `O=C(Nc1nncs1)Oc1ccccc1` was tested, and the inhibition was 14.9% (inactive). `CCCCc1nc(SCC(=O)N2CCCC2)c2c(=O)n(C)c(=O)n(C)c2n1` was tested, and the inhibition was 8.36% (inactive). For `O=C(Nc1nccs1)C1CC=CCC1` (stereo not given), the inhibition was 2.9% (inactive). `O=C(NNC(=O)C1CC=CCC1)c1ccccc1O` (stereo not given) was tested, and the inhibition was -2.59% (inactive). `O=C(Nc1ccc(F)cc1)C1CCCO1` (stereo not given) was tested, and the inhibition was 22.1% (inactive). `O=C(Nc1ccc(Oc2ccc(NC(=O)C3CCCO3)cc2)cc1)C1CCCO1` (stereo not given) was tested, and the inhibition was 5.21% (inactive). With `O=C(Nc1cccc(O)c1)c1ccc(NC(=O)C2CCCO2)cc1` (stereo not given) the inhibition was 12.5% (inactive). `O=C(Nc1ccc(F)cc1)c1ccc(NC(=O)C2CCCO2)cc1` (stereo not given) was tested, and the inhibition was 1.01% (inactive). For `COc1ccc(OC)c(CC(=O)NC(c2ccccc2)c2ccccc2)c1`, the inhibition was 5.47% (inactive). `O=C(N=Nc1c(O)[nH]c2ccccc12)c1cc(-c2ccc(F)cc2)n[nH]1` was tested, and the inhibition was 7.92% (inactive). `O=C(c1ccncc1)N1CCN(C(=O)c2ccco2)CC1` was tested, and the inhibition was 6.56% (inactive). With `O=S(Cc1cc(Oc2ccccc2)nc(-c2ccccc2)n1)c1ccccc1` (stereo not given) the inhibition was 16.4% (inactive). `CN1CCN(c2ccc(CNC(=O)c3ccco3)cc2)CC1` was tested, and the inhibition was 9.25% (inactive). `O=C(CCCN1C(=O)CSc2ncccc21)N1CCN(Cc2ccccc2)CC1` was tested, and the inhibition was -0.33% (inactive). With `COc1cccc(N/C(SCc2ccccc2F)=C(/C#N)C(=O)NCc2cccs2)c1` the inhibition was 2.65% (inactive). For `Cc1ccc2[nH]c(=O)c(CN(Cc3ccccc3)C(=S)NCCCN(C)C)cc2c1`, the inhibition was 2.51% (inactive). For `NC(=O)c1cc(N)ccc1N1CCCCC1`, the inhibition was 36% (inactive). `NC(=O)c1cc(N)ccc1N1CCCC1` was tested, and the inhibition was 18.4% (inactive). For `COc1ccc(N(CC(=O)N2CCCC2)S(=O)(=O)c2ccc(NC(C)=O)cc2)cc1`, the inhibition was -2.23% (inactive). For `O=C(CCc1ccccc1)Nc1nc2nc(-c3ccccc3)cc(=O)n2[nH]1`, the inhibition was -26.7% (inactive). `C/C(O)=C(\C#N)c1nc2ccccc2[nH]1` was tested, and the inhibition was 1.46% (inactive). `C/C(O)=C(/C#N)c1nc2ccccc2[nH]1` was tested, and the inhibition was 7.8% (inactive). In the case of `O=S(=O)(c1cc(-c2nnc(-c3ccc(Br)cc3)o2)ccc1Br)N1CCCCCC1`, the inhibition is reported as 4.66% (inactive). In the case of `CN(C)c1nn(C(=O)Nc2cccc(C(F)(F)F)c2)cc1-c1ccccc1`, the inhibition is reported as 23.9% (inactive). For `O=C(Nc1ccc(Cl)cc1Cl)c1ccc(-c2ccccc2)cc1`, the inhibition was 3.2% (inactive). For `CN1CCN(S(=O)(=O)c2cnccc2N2CCN(c3cccc(Cl)c3)CC2)CC1`, the inhibition was 25% (inactive). For `Cc1c(C(=O)/C=C/N(C)C)nnn1-c1ccc(F)c(Cl)c1`, the inhibition was 10.7% (inactive). With `CC(NS(=O)(=O)c1ccc(Br)cc1)C(N)=O` (stereo not given) the inhibition was 3.6% (inactive). For `COc1cc(/C=N\NC(=O)c2ccc(Cn3cc(Br)c([N+](=O)[O-])n3)o2)cc(OC)c1O`, the inhibition was 32.8% (inactive). In the case of `COc1ccc(/C=N/NC(=O)c2ccc(Cn3cc([N+](=O)[O-])cn3)o2)cc1O`, the inhibition is reported as 17.9% (inactive). For `COc1ccc(/C=N/NC(=O)c2ccc(N)cc2)cc1Cn1cc([N+](=O)[O-])cn1`, the inhibition was -3.89% (inactive). With `COc1ccc(/C=N/NC(=O)c2ccccc2O)cc1Cn1cc([N+](=O)[O-])cn1` the inhibition was 12.7% (inactive). For `Cc1c(Cl)c([N+](=O)[O-])nn1Cc1ccc(C(=O)N/N=C\c2ccccn2)o1`, the inhibition was 6.44% (inactive). In the case of `COc1ccc(/C=N/NC(=O)c2ccncc2)cc1CN1CCOCC1`, the inhibition is reported as 14.2% (inactive). For `COc1ccc(/C=N/NC(=O)c2cccc(Br)c2)cc1CN1CCOCC1`, the inhibition was 4.55% (inactive). For `Cc1c(Cl)c([N+](=O)[O-])nn1Cc1ccc(C(=O)N/N=C\c2cccc(Br)c2)o1`, the inhibition was -0.98% (inactive). In the case of `Cc1ccc([N+](=O)[O-])c(C(=O)N/N=C/c2cccnc2)c1`, the inhibition is reported as 13.6% (inactive). With `O=[N+]([O-])c1cccc(/C=N/N2CCN(Cc3ccccc3)CC2)c1` the inhibition was 16.1% (inactive). `CN1CCOc2ccc(S(=O)(=O)NCCc3ccc(Cl)cc3)cc21` was tested, and the inhibition was 4.83% (inactive). In the case of `CC(Oc1ccc(Br)cc1)C(=O)NCC(c1cccs1)N1CCOCC1` (stereo not given), the inhibition is reported as 0.98% (inactive). `O=C(NNc1ccc([N+](=O)[O-])cc1)C1C2CCCCC21` (stereo not given) was tested, and the inhibition was 2.05% (inactive). In the case of `CC1CCN(S(=O)(=O)c2cccc(C(=O)N(Cc3ccccc3)c3ccccn3)c2)CC1`, the inhibition is reported as 6.8% (inactive). `CN(C)/C=C(\C#N)C(=O)Nc1ccc(F)cc1` was tested, and the inhibition was -1.08% (inactive). With `CN(C)/C=C(\C#N)C(=O)Nc1ccc(F)c(Cl)c1` the inhibition was 14.7% (inactive). With `COc1ccc(C)cc1NC(=O)c1ccc2c(O)c(S(=O)(=O)c3ccccc3)c(=O)[nH]c2c1` the inhibition was 13.8% (inactive). In the case of `CC(C)(C)c1ccc(OCC(O)CSc2ncn[nH]2)cc1` (stereo not given), the inhibition is reported as 3.06% (inactive). With `COc1ccc2c(c1)C(=O)CC(c1ccccc1F)O2` (stereo not given) the inhibition was 15.3% (inactive). With `COc1ccc2c(c1)C(=O)c1ccccc1CO2` the inhibition was 10.1% (inactive). `O=C1C2C3C=CC(CO)(O3)C2C(=O)N1c1ccccc1-c1ccccc1` (stereo not given) was tested, and the inhibition was 13.7% (inactive). For `CCN(CC)C(=O)c1c(-c2ccccc2)oc2ccc(O)cc12`, the inhibition was 13.9% (inactive). For `O=C(O)c1c(-c2ccccc2)oc2ccc(O)cc12`, the inhibition was 15% (inactive). In the case of `CCn1c(=O)n(CC)c2cc(S(N)(=O)=O)ccc21`, the inhibition is reported as 3.97% (inactive). For `CCn1c(=O)n(CC)c2cc([N+](=O)[O-])ccc21`, the inhibition was -2.72% (inactive). For `O=C(COc1ccccc1Cl)NCc1nc(-c2ccccc2)no1`, the inhibition was 10.2% (inactive). `Cc1ccc(Nc2nc(N)c([N+](=O)[O-])c(N3CCOCC3)n2)cc1` was tested, and the inhibition was 9.48% (inactive). For `COc1ccc(Nc2nc(N)c([N+](=O)[O-])c(N3CCOCC3)n2)cc1`, the inhibition was 10.9% (inactive). In the case of `Cc1cc(/C=C(\C#N)C(=O)O)c(C)n1C1CC1`, the inhibition is reported as 11.4% (inactive). With `O=C(N/N=C/c1ccc(OCc2ccc(F)cc2)cc1)c1ccccc1` the inhibition was 1.09% (inactive). With `Cc1nn(CC(=O)N2CCC(N3CCCCC3)CC2)c(=O)c2c1sc1ccccc12` the inhibition was 17.6% (inactive). `Cc1cccc(N2CCN(C(=O)Cn3nc(C)n4cccc4c3=O)CC2C)c1` (stereo not given) was tested, and the inhibition was 8.5% (inactive). `CCOC(=O)C1CCCN(C(=O)Cn2sc3nc(C)cc(C)c3c2=O)C1` (stereo not given) was tested, and the inhibition was 73.4% (inactive). With `Cc1cc(C)c2c(=O)n(CC(=O)N3CCC(Cc4ccccc4)CC3)sc2n1` the inhibition was 3.6% (inactive). `CN1CCN(c2ccc(Cl)cc2NC(=O)c2ccc(=O)n(C)n2)CC1` was tested, and the inhibition was 22.8% (inactive). For `CC(C)c1ccc2[nH]c(O)c(N=NC(=O)c3cccc(S(=O)(=O)Nc4ccccc4Cl)c3)c2c1`, the inhibition was -4.52% (inactive). In the case of `COc1ccccc1C(=O)NNC(=O)c1sccc1-n1cccc1`, the inhibition is reported as 8.72% (inactive). For `CCN(CC)CCN1c2ccccc2Sc2ccccc21`, the inhibition was 34.5% (inactive). `CN(C)CCCN1c2ccccc2Sc2ccccc21` was tested, and the inhibition was 33% (inactive). For `CCCCN(C(=O)c1ccc([N+](=O)[O-])o1)c1c(N)n(CC(C)C)c(=O)[nH]c1=O`, the inhibition was 20.2% (inactive).
